The values below come from publication PMC12820563, “FoxP3 forms a head-to-head dimer in vivo and stabilizes its multimerization on adjacent microsatellites”.

In all, about 16,000 sequences were measured (“rpm ratio (pull-down/input)”: median about 0.5, highest 2% from about 5.5 on). This excerpt belongs to a sample that is enriched for the highest values.

The assay has as its target T1, MBP-FoxP3dN (Mus musculus, UniProt Q99JB6 188-423).
T1 sequence: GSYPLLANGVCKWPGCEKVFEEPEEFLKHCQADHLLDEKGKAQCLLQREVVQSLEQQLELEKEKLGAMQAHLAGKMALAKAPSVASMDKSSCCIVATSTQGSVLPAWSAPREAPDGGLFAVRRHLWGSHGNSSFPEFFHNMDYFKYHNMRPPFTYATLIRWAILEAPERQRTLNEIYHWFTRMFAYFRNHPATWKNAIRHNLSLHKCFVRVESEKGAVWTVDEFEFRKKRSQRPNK
In words: PD-seq (MBP pull-down with sequencing); 20 mM Tris-HCl pH 7.5, 100 mM NaCl, 1.5 mM MgCl2, 0.4 uM protein, 0.1 uM dsDNA library, 30 min, room temperature, amylose pull-down; high values mean tight binding. Conditions: protein: recombinant; tags: His6-MBP; chain copies: 2; dsDNA, one strand shown. An outline of the steps:
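The N-terminus-lacking fragment of mouse FoxP3 or FoxP1 carried a His6-MBP tag and was expressed in E. coli. At 0.4 µM it was incubated with 0.1 µM Klenow-filled degenerate double-stranded DNA library for 30 min at room temperature in Tris pH 7.5 buffer with NaCl and MgCl2, and complexes were caught on amylose resin, washed three times, released with proteinase K, PCR-barcoded and Illumina-sequenced. Binding is reads-per-million enrichment of pull-down over input with replicates pooled.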
With “GATGATTGTTCTCCCAGCTGATGAATTGTGGTTTTCGAGTAAACAAATTTTCCTAATCTTTCTGTTCAAGCGCCATCTAC”, the binding signal is 2.03 RPM ratio (pull-down/input).

Consider “GATGATTGTTCTCCCAGCTGATGAATTGGAACCGTCGAGTAAACAAATTTTCCTAATCTTTCTGTTCAAGCGCCATCTAC”, for which the binding signal was 0.224 RPM ratio (pull-down/input).

As to “GATGATTGTTCTCCCAGCTGATGAATTATTCGCCTCGAGTAAACAAATTTTCCTAATCTTTCTGTTCAAGCGCCATCTAC”, the binding signal is 0.568 RPM ratio (pull-down/input).

Consider “GATGATTGTTCTCCCAGCTGATGAATTGTCCTCCTCGAGTAAACAAATTTTCCTAATCTTTCTGTTCAAGCGCCATCTAC”, for which the binding signal is 0.37 RPM ratio (pull-down/input).

As for “GATGATTGTTCTCCCAGCTGATGAATTTTTGCACTCGAGTAAACAAATTTTCCTAATCTTTCTGTTCAAGCGCCATCTAC”, the binding signal is 0.699 RPM ratio (pull-down/input).

As to “GATGATTGTTCTCCCAGCTGATGAATTCTAGACCTCGAGTAAACAAATTTTCCTAATCTTTCTGTTCAAGCGCCATCTAC”, the binding signal is 0.236 RPM ratio (pull-down/input).

With “GATGATTGTTCTCCCAGCTGATGAATTACTCCAGTCGAGTAAACAAATTTTCCTAATCTTTCTGTTCAAGCGCCATCTAC”, the binding signal was 0.213 RPM ratio (pull-down/input).

Regarding “GATGATTGTTCTCCCAGCTGATGAATTGCATCTTTCGAGTAAACAAATTTTCCTAATCTTTCTGTTCAAGCGCCATCTAC”, the binding signal was 5.4 RPM ratio (pull-down/input).

Consider “GATGATTGTTCTCCCAGCTGATGAATTCAATTTGTCGAGTAAACAAATTTTCCTAATCTTTCTGTTCAAGCGCCATCTAC”, for which the binding signal was 2.23 RPM ratio (pull-down/input).

As for “GATGATTGTTCTCCCAGCTGATGAATTGGTTAACTCGAGTAAACAAATTTTCCTAATCTTTCTGTTCAAGCGCCATCTAC”, the binding signal was 0.469 RPM ratio (pull-down/input).

Regarding “GATGATTGTTCTCCCAGCTGATGAATTAGATAGCTCGAGTAAACAAATTTTCCTAATCTTTCTGTTCAAGCGCCATCTAC”, the binding signal is 0.537 RPM ratio (pull-down/input).

For “GATGATTGTTCTCCCAGCTGATGAATTTGTCTATTCGAGTAAACAAATTTTCCTAATCTTTCTGTTCAAGCGCCATCTAC”, the binding signal was 5.7 RPM ratio (pull-down/input).

On to “GATGATTGTTCTCCCAGCTGATGAATTTTCTGTATCGAGTAAACAAATTTTCCTAATCTTTCTGTTCAAGCGCCATCTAC”, for which the binding signal was 0.456 RPM ratio (pull-down/input).

Regarding “GATGATTGTTCTCCCAGCTGATGAATTAAACCTTTCGAGTAAACAAATTTTCCTAATCTTTCTGTTCAAGCGCCATCTAC”, the binding signal was 0.318 RPM ratio (pull-down/input).

For “GATGATTGTTCTCCCAGCTGATGAATTGGGGACGTCGAGTAAACAAATTTTCCTAATCTTTCTGTTCAAGCGCCATCTAC”, the binding signal is 0.307 RPM ratio (pull-down/input).

For “GATGATTGTTCTCCCAGCTGATGAATTATGCGCCTCGAGTAAACAAATTTTCCTAATCTTTCTGTTCAAGCGCCATCTAC”, the binding signal is 2.82 RPM ratio (pull-down/input).

In the case of “GATGATTGTTCTCCCAGCTGATGAATTTTTTGTGTCGAGTAAACAAATTTTCCTAATCTTTCTGTTCAAGCGCCATCTAC”, the binding signal is 0.531 RPM ratio (pull-down/input).

Take “GATGATTGTTCTCCCAGCTGATGAATTGACAATGTCGAGTAAACAAATTTTCCTAATCTTTCTGTTCAAGCGCCATCTAC”: the binding signal is 0.506 RPM ratio (pull-down/input).

“GATGATTGTTCTCCCAGCTGATGAATTGAAGCATTCGAGTAAACAAATTTTCCTAATCTTTCTGTTCAAGCGCCATCTAC”: the binding signal was 4.38 RPM ratio (pull-down/input).

As to “GATGATTGTTCTCCCAGCTGATGAATTTATTGATTCGAGTAAACAAATTTTCCTAATCTTTCTGTTCAAGCGCCATCTAC”, the binding signal was 5.78 RPM ratio (pull-down/input).

Turning to “GATGATTGTTCTCCCAGCTGATGAATTACGCATTTCGAGTAAACAAATTTTCCTAATCTTTCTGTTCAAGCGCCATCTAC”, the binding signal was 6.65 RPM ratio (pull-down/input).

In the case of “GATGATTGTTCTCCCAGCTGATGAATTTCAGCAATCGAGTAAACAAATTTTCCTAATCTTTCTGTTCAAGCGCCATCTAC”, the binding signal is 1.94 RPM ratio (pull-down/input).

As for “GATGATTGTTCTCCCAGCTGATGAATTCAAAACCTCGAGTAAACAAATTTTCCTAATCTTTCTGTTCAAGCGCCATCTAC”, the binding signal is 0.276 RPM ratio (pull-down/input).

As to “GATGATTGTTCTCCCAGCTGATGAATTTGGTGCTTCGAGTAAACAAATTTTCCTAATCTTTCTGTTCAAGCGCCATCTAC”, the binding signal was 1.59 RPM ratio (pull-down/input).

As for “GATGATTGTTCTCCCAGCTGATGAATTTGATTACTCGAGTAAACAAATTTTCCTAATCTTTCTGTTCAAGCGCCATCTAC”, the binding signal is 6.08 RPM ratio (pull-down/input).

Turning to “GATGATTGTTCTCCCAGCTGATGAATTTAGCGGATCGAGTAAACAAATTTTCCTAATCTTTCTGTTCAAGCGCCATCTAC”, the binding signal is 0.292 RPM ratio (pull-down/input).

Take “GATGATTGTTCTCCCAGCTGATGAATTTTTGTTCTCGAGTAAACAAATTTTCCTAATCTTTCTGTTCAAGCGCCATCTAC”: the binding signal is 0.494 RPM ratio (pull-down/input).

For the sequence “GATGATTGTTCTCCCAGCTGATGAATTCGGCATCTCGAGTAAACAAATTTTCCTAATCTTTCTGTTCAAGCGCCATCTAC”, the binding signal is 7.14 RPM ratio (pull-down/input).

For “GATGATTGTTCTCCCAGCTGATGAATTCAGCAGCTCGAGTAAACAAATTTTCCTAATCTTTCTGTTCAAGCGCCATCTAC”, the binding signal is 0.994 RPM ratio (pull-down/input).

In the case of “GATGATTGTTCTCCCAGCTGATGAATTGCGCCACTCGAGTAAACAAATTTTCCTAATCTTTCTGTTCAAGCGCCATCTAC”, the binding signal was 7.19 RPM ratio (pull-down/input).

For the sequence “GATGATTGTTCTCCCAGCTGATGAATTCTTTTGATCGAGTAAACAAATTTTCCTAATCTTTCTGTTCAAGCGCCATCTAC”, the binding signal is 0.285 RPM ratio (pull-down/input).

Take “GATGATTGTTCTCCCAGCTGATGAATTGTATCTGTCGAGTAAACAAATTTTCCTAATCTTTCTGTTCAAGCGCCATCTAC”: the binding signal was 1.2 RPM ratio (pull-down/input).
